Laboratory results reported in publication PMC4336329 (PLoS ONE, 2015).
In all, about 310,000 compounds went through this assay and about 2,200 (0.71%) showed an effect of 50% or more. The effect is printed as a negative number. Only a selection was taken, and strong results are over-represented in it overall.

Molecular target: human ether-à-go-go-related gene (hERG) potassium channel (human, UniProt Q12809)
Test: primary screen, population patch clamp on CHO cells stably expressing hERG; higher = less effect of the substance

Sequence of human ether-à-go-go-related gene (hERG) potassium channel (Q12809 whole entry, looked up): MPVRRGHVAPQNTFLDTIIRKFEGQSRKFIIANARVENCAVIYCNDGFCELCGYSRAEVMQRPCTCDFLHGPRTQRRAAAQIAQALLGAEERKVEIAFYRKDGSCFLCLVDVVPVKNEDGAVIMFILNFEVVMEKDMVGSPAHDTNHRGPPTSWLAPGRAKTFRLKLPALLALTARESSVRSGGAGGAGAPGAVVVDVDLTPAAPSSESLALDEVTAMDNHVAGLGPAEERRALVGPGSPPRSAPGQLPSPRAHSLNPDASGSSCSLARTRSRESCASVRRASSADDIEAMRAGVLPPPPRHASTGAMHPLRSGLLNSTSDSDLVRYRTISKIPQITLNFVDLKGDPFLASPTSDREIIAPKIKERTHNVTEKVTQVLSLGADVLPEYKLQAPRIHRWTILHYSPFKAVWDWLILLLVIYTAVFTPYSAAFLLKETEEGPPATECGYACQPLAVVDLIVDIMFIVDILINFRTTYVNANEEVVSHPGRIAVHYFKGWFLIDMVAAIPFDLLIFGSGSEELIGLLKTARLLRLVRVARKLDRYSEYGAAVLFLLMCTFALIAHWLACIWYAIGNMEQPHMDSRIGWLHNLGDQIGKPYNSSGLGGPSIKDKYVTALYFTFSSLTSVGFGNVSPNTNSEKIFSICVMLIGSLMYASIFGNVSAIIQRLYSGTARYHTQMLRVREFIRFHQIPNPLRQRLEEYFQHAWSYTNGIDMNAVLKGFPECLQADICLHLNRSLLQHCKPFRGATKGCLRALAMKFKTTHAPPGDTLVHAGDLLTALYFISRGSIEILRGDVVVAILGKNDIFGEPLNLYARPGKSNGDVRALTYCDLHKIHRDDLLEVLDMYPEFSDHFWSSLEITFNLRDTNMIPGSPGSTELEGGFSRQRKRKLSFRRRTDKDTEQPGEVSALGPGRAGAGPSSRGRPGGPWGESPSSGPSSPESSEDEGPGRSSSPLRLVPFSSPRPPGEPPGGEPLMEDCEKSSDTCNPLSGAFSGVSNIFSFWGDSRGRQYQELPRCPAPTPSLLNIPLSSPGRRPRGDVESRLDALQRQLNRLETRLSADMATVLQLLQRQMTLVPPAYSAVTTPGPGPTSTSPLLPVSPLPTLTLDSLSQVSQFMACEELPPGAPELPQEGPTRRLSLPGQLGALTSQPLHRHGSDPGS

Going from `CCCCc1ccc(NC(=S)NN2CCOCC2)cc1` to `COc1ccc(CCNC(=O)c2ccc3nc(N4CCOCC4)sc3c2)cc1OC`, the “hERG current change (%, negative = inhibition) at 1uM” value falls from 12.1% to 4.99%.

First: COc1ccc(NC(=O)CCCn2cc([N+](=O)[O-])cn2)cc1
Second: COc1ccc(/C=N/Nc2ccccc2C(=O)O)cc1Cn1cc([N+](=O)[O-])cn1
The “hERG current change (%, negative = inhibition) at 1uM” value of the first is lower: 1.91% for the first, 6.26% for the second.

Compared with `O=C(NCCCn1ccnc1)c1cccc(Br)c1`, `Cn1nc(C(=O)NCCCN2CCCCC2)c2c1-c1ccccc1SC2` is lower in “hERG current change (%, negative = inhibition) at 1uM” value: 6.56% for the first, -24.8% for the second.

First: CCOC(=O)C(NC(C)=O)(Nc1ccc(S(=O)(=O)Nc2ncccn2)cc1)C(F)(F)F (stereo not drawn)
Second: O=C(Nc1ccc(OC(F)(F)F)cc1)C1CCCN(S(=O)(=O)c2cccnc2)C1 (stereo not drawn)
The “hERG current change (%, negative = inhibition) at 1uM” value of the first is higher: 18.1% for the first, -4.09% for the second.

First: O=c1c2ccccc2ncn1-c1ccc2c(c1)OCCO2
Second: CC(C)CNS(=O)(=O)c1ccc(OCC(=O)Nc2ccc3c(c2)OCCO3)cc1
The “hERG current change (%, negative = inhibition) at 1uM” value of the first is lower: 2.75% for the first, 14.4% for the second.

First: CCC(=O)Nc1ccc(C(=O)n2nc(C)cc2C)cc1
Second: CC(C)c1ccc(NC(=O)CSc2nnc(-c3ccccn3)n2C)cc1
The “hERG current change (%, negative = inhibition) at 1uM” value of the first is higher: 1.88% for the first, -4.65% for the second.

First: Cc1c(NC(=O)c2cc(-n3cnnc3)ccc2Cl)cccc1-c1nc2ccccc2s1
Second: CCOC(=O)c1cnc(-n2nc(C)cc2C)nc1NNc1nc(-c2ccccc2)cc(-c2ccccc2)n1
The “hERG current change (%, negative = inhibition) at 1uM” value of the first is lower: -9.7% for the first, -1.53% for the second.

Going from `CC1CCCN(CCCNC(=O)c2nn(C)c3c2CSc2ccccc2-3)C1` (stereo not drawn) to `CC1CCCCN1CCCNC(=O)c1nn(C)c2c1CSc1ccccc1-2` (stereo not drawn), the “hERG current change (%, negative = inhibition) at 1uM” value rises from -66.2% to -23.4%.

First: O=C(COc1nncc2ccccc12)NCCC1=CCCCC1
Second: O=C(CCc1nnc(CCCCc2ccccc2)o1)NCCN1CCOC1=O
The “hERG current change (%, negative = inhibition) at 1uM” value of the first is lower: 9.4% for the first, 9.65% for the second.

Compared with `Cc1cc2ccccc2c(=O)n1CC(=O)NCc1ccco1`, `COCCn1c(=N)c(C(=O)NCc2ccco2)cc2c(=O)n3ccccc3nc21` is lower in “hERG current change (%, negative = inhibition) at 1uM” value: 18.5% for the first, -88% for the second.

Compared with `Cc1ccc2nc3c(cc(C(=O)NCc4ccco4)c(=N)n3Cc3ccco3)c(=O)n2c1`, `COCCn1c(=N)c(C(=O)NCc2ccco2)cc2c(=O)n3cc(C)ccc3nc21` is lower in “hERG current change (%, negative = inhibition) at 1uM” value: -86.5% for the first, -92% for the second.

Compared with `CCn1cc(C(=O)NCc2ccco2)c2cc(OC)c(OC)cc2c1=O`, `COCCn1cc(C(=O)NCc2ccco2)c2c3ccccc3n(C)c2c1=O` is higher in “hERG current change (%, negative = inhibition) at 1uM” value: -8.54% for the first, 5.73% for the second.

First: Cc1ccc(S(=O)(=O)c2cc3c(=O)n4ccccc4nc3n(Cc3ccco3)c2=N)cc1
Second: COCCn1c(=N)c(S(=O)(=O)c2ccc(Br)cc2)cc2c(=O)n3ccccc3nc21
The “hERG current change (%, negative = inhibition) at 1uM” value of the first is lower: -0.218% for the first, 9.15% for the second.

First: CCOc1ccc(N2CC(=O)N/C2=N\c2nc(C)cc(C)n2)cc1
Second: CCOc1ccc(-c2cc(C)[n+](CCO)c(-c3ccc(OCC)cc3)c2)cc1.[O-][Cl+3]([O-])([O-])[O-]
The “hERG current change (%, negative = inhibition) at 1uM” value of the first is lower: -2.01% for the first, 1.92% for the second.

First: CC(C)COC(=O)CCNc1n[nH]c(=O)[nH]c1=O
Second: COc1ccccc1OCCCC(=O)NC(C)c1ccccc1 (stereo not drawn)
The “hERG current change (%, negative = inhibition) at 1uM” value of the first is lower: 3.64% for the first, 8% for the second.

First: CCCCCCSc1nnc(N)s1
Second: CCCCCCCC[n+]1cccc2c3ccccc3ccc21.[I-]
The “hERG current change (%, negative = inhibition) at 1uM” value of the first is higher: 7.6% for the first, -92% for the second.

Compared with `O=C1CCCc2oc3c(cc(NS(=O)(=O)c4ccc5c6c(cccc46)C(=O)N5)c4ccccc43)c21`, `COc1ccc(Cn2c(-c3ccccc3)nc3c(c(=O)c4ccccc4n3C)c2=O)cc1` is lower in “hERG current change (%, negative = inhibition) at 1uM” value: -6.54% for the first, -7.94% for the second.

First: Cc1cc(C)nc(SCCC(=O)N(C)C)n1
Second: Cc1c(N(C)C)nc2ccccc2c1N.O=C(O)C(=O)O
The “hERG current change (%, negative = inhibition) at 1uM” value of the first is higher: 11% for the first, -8.8% for the second.

Compared with `CN(C)c1nc2ccccc2c(N)c1-c1ccccc1.O=C(O)C(=O)O`, `CCN(CC)c1nc2ccccc2c(N)c1-c1ccccc1.O=C(O)C(=O)O` is lower in “hERG current change (%, negative = inhibition) at 1uM” value: -39.7% for the first, -53.9% for the second.

Going from `COc1cc(/C=C2/C(=O)NN(c3ccc(F)cc3)C2=O)cc([N+](=O)[O-])c1O` to `Cc1ccc(N2C(=O)/C(=C/N3CCN(C(=O)c4ccco4)CC3)C(=O)NC2=S)cc1C`, the “hERG current change (%, negative = inhibition) at 1uM” value falls from 8.07% to 1.67%.

Compared with `O=C(OCC(=O)C12CC3CC(CC(C3)C1)C2)c1cnccn1`, `Cc1nnsc1C(=O)N1CCCC(C(=O)c2ccc(C(F)(F)F)cc2)C1` (stereo not drawn) is lower in “hERG current change (%, negative = inhibition) at 1uM” value: 8.15% for the first, 3.88% for the second.

Compared with `O=C(c1ccc2c(=O)n(Cc3ccccc3Cl)c(=S)[nH]c2c1)N1CCOCC1`, `O=C(c1nc2ccccn2c1CN1CCN(c2ccccc2O)CC1)N1CCCC1` is higher in “hERG current change (%, negative = inhibition) at 1uM” value: 13% for the first, 26% for the second.

Going from `O=C(c1nc2ccccn2c1CN1CCC(Cc2ccccc2)CC1)N1CCCC1` to `O=C(c1nc2ccccn2c1CN1CCCC(OCc2ccccc2)C1)N1CCCC1` (stereo not drawn), the “hERG current change (%, negative = inhibition) at 1uM” value rises from -54.2% to -25.7%.

First: CCN(CC)c1ccc(/C=C2\C(=O)NC(=S)N(C)C2=O)o1
Second: O=C1CCCN1CCCNS(=O)(=O)c1ccc(F)c(F)c1
The “hERG current change (%, negative = inhibition) at 1uM” value of the first is lower: 7.14% for the first, 13.5% for the second.

Going from `C#CCn1c(=NC(=O)c2ccccc2[N+](=O)[O-])sc2cc(S(C)(=O)=O)ccc21` to `Cc1ccccc1Nc1nc(N)nc(COC(=O)c2cccc(S(=O)(=O)N(C)C)c2)n1`, the “hERG current change (%, negative = inhibition) at 1uM” value falls from 13.3% to 8.43%.

Going from `CC1CC(c2ccccc2)n2nc(NC(=O)CCc3ccccc3)nc2N1` (stereo not drawn) to `[Cl-].c1ccc(C[n+]2cccc3c4ccccc4ccc32)cc1`, the “hERG current change (%, negative = inhibition) at 1uM” value falls from -1.41% to -2.14%.

First: CCCCCCCCC[n+]1cccc2c3ccccc3ccc21.[Br-]
Second: CCCCCCCCCCCCCCCC[n+]1cccc2ccccc21.[I-]
The “hERG current change (%, negative = inhibition) at 1uM” value of the first is lower: -91.7% for the first, -23% for the second.

First: O=[N+]([O-])c1ccc(C[n+]2cccc3c4ccccc4ccc32)cc1.[Br-]
Second: O=[N+]([O-])c1ccc(C[n+]2c(-c3ccccc3)cc(-c3ccccc3)cc2-c2ccccc2)cc1.[O-][Cl+3]([O-])([O-])[O-]
The “hERG current change (%, negative = inhibition) at 1uM” value of the first is lower: -18% for the first, 7.61% for the second.

Going from `Cc1cccc[n+]1CCCCCCCCCC[n+]1ccccc1C.[Br-]` to `Cc1cc(-c2ccccc2)cc(C)[n+]1Cc1ccccc1.[O-][Cl+3]([O-])([O-])[O-]`, the “hERG current change (%, negative = inhibition) at 1uM” value falls from 20.8% to 6.49%.

Going from `CCOc1ccc(-c2cc(C)[n+](CCc3ccc(OC)c(OC)c3)c(-c3ccc(OCC)cc3)c2)cc1.[O-][Cl+3]([O-])([O-])[O-]` to `CCOc1ccc(-c2cc(C)[n+](CCN(CC)CC)c(-c3ccc(OCC)cc3)c2)cc1.[O-][Cl+3]([O-])([O-])[O-]`, the “hERG current change (%, negative = inhibition) at 1uM” value rises from -70.1% to -19.3%.

Compared with `Cc1cc(-c2ccccc2)cc(-c2ccccc2)[n+]1CCc1ccccc1.[O-][Cl+3]([O-])([O-])[O-]`, `CCN(CC(=O)Nc1ccc(NC(C)=O)cc1)C(=O)COc1ccccc1-c1ccccc1` is higher in “hERG current change (%, negative = inhibition) at 1uM” value: -78.4% for the first, 12% for the second.

Going from `CCNc1nc(NCC)nc(N/N=C/c2ccc(Br)cc2)n1` to `CCC(=O)N1CCN(CCN=CC2=C(O)CC(c3ccc(OC)cc3)CC2=O)CC1` (stereo not drawn), the “hERG current change (%, negative = inhibition) at 1uM” value falls from 8.67% to 8.12%.

Compared with `COc1ccc2c(C=O)c[nH]c2c1`, `COc1ccc(C2CC(=O)C(C=NCCO)=C(O)C2)cc1OC` (stereo not drawn) is higher in “hERG current change (%, negative = inhibition) at 1uM” value: 6.81% for the first, 13.4% for the second.

Compared with `COc1ccc(-c2cc(-c3ccco3)[nH]c(=O)c2C#N)cc1OC`, `COc1ccc(C2CC(=O)C(C=NCCN3CCN(C(=S)Nc4ccccc4)CC3)=C(O)C2)cc1OC` (stereo not drawn) is lower in “hERG current change (%, negative = inhibition) at 1uM” value: 13.5% for the first, 1.75% for the second.

First: COc1ccc(C2CC(=O)C(C=NCCN3CCN(C(C)=O)CC3)=C(O)C2)cc1 (stereo not drawn)
Second: CCCCCC(=O)N1CCN(CCN=CC2=C(O)CC(c3ccc(OC)cc3)CC2=O)CC1 (stereo not drawn)
The “hERG current change (%, negative = inhibition) at 1uM” value of the first is higher: 0.835% for the first, -54.5% for the second.

Compared with `CCCCCC(=O)N1CCN(CCN=CC2=C(O)CC(c3ccc(OC)c(OC)c3)CC2=O)CC1` (stereo not drawn), `Cc1ccc(OCC(O)CN2CCN(CC(O)COc3ccc(C)cc3Cl)CC2)c(Cl)c1` (stereo not drawn) is higher in “hERG current change (%, negative = inhibition) at 1uM” value: -56.5% for the first, -5.75% for the second.

First: Cl.OC(COCc1ccccc1)CN1CCN(Cc2ccc3c(c2)OCO3)CC1 (stereo not drawn)
Second: Cl.OC(COCc1ccc2c(c1)OCO2)CN1CCN(Cc2ccccc2)CC1 (stereo not drawn)
The “hERG current change (%, negative = inhibition) at 1uM” value of the first is higher: -0.707% for the first, -8.65% for the second.

Compared with `OC(COc1ccc(F)cc1Cl)CN1CCC(Cc2ccccc2)CC1` (stereo not drawn), `Cl.OC(COc1ccccc1F)CN1CCC(Cc2ccccc2)CC1` (stereo not drawn) is higher in “hERG current change (%, negative = inhibition) at 1uM” value: -81.4% for the first, -55.7% for the second.

Compared with `CC(=O)Nc1ccc(OCC(O)CN2C(C)CCCC2C)cc1.Cl` (stereo not drawn), `CC1CCCC(C)N1CC(O)COc1ccc(Cl)cc1` (stereo not drawn) is lower in “hERG current change (%, negative = inhibition) at 1uM” value: 15.2% for the first, -57.6% for the second.

Going from `Cl.OC(COCc1ccc2c(c1)OCO2)CN1CCC(Cc2ccccc2)CC1` (stereo not drawn) to `Cc1ccc(OCC(O)CN2CCC(Cc3ccccc3)CC2)c(C)c1.Cl` (stereo not drawn), the “hERG current change (%, negative = inhibition) at 1uM” value rises from -79.4% to -49.9%.

Compared with `OC(COc1ccc(F)cc1Cl)CN1CCc2ccccc2C1` (stereo not drawn), `Cc1ccc(C)c(OCC(O)CN2CCC(Cc3ccccc3)CC2)c1.Cl` (stereo not drawn) is lower in “hERG current change (%, negative = inhibition) at 1uM” value: -10.6% for the first, -43.1% for the second.

Compared with `Cc1cc(Cl)ccc1OCC(O)CN1C(C)CCCC1C.Cl` (stereo not drawn), `Cc1cc(NC(=O)Cc2ccccc2C)no1` is higher in “hERG current change (%, negative = inhibition) at 1uM” value: -46.3% for the first, 10.2% for the second.
